Source: PubChem BioAssay
Activity calls are given as the source filed them.

What was measured:
[1] = compounds binding Alexa647 anti-His antibody – biochemical, small-molecule microarray, 635 nm fluorescence, artefact control for SMM control protein annotation, primary screen (AID 1128); conditions: higher = more signal;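 note: score merges feature fluorescence with signal-to-noise for each printed compound spot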
[2] = system: Human papillomavirus type 1a E7 protein (residues 1-88); assay: HPV1a E7 small-molecule binders, primary screen, biochemical, small-molecule microarray, residues 1-88, 635 nm (AID 1129); conditions: small-molecule microarray binding, fluorescence 635 nm; higher = more signal
[3] = target: Focal adhesion kinase 1 (Homo sapiens) (UniProt Q05397); assay: PTK2 protein binding on printed compound slides – biochemical, small-molecule microarray, 635/667 nm fluorescence, BSA, DTT, primary screen (AID 1130); conditions: 635 nm fluorescence, higher = more signal;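 note: composite of spot emission at 667 nm and signal to noise over triplicate slides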
Focal adhesion kinase 1 (Homo sapiens), sequence (Q05397 whole entry, looked up): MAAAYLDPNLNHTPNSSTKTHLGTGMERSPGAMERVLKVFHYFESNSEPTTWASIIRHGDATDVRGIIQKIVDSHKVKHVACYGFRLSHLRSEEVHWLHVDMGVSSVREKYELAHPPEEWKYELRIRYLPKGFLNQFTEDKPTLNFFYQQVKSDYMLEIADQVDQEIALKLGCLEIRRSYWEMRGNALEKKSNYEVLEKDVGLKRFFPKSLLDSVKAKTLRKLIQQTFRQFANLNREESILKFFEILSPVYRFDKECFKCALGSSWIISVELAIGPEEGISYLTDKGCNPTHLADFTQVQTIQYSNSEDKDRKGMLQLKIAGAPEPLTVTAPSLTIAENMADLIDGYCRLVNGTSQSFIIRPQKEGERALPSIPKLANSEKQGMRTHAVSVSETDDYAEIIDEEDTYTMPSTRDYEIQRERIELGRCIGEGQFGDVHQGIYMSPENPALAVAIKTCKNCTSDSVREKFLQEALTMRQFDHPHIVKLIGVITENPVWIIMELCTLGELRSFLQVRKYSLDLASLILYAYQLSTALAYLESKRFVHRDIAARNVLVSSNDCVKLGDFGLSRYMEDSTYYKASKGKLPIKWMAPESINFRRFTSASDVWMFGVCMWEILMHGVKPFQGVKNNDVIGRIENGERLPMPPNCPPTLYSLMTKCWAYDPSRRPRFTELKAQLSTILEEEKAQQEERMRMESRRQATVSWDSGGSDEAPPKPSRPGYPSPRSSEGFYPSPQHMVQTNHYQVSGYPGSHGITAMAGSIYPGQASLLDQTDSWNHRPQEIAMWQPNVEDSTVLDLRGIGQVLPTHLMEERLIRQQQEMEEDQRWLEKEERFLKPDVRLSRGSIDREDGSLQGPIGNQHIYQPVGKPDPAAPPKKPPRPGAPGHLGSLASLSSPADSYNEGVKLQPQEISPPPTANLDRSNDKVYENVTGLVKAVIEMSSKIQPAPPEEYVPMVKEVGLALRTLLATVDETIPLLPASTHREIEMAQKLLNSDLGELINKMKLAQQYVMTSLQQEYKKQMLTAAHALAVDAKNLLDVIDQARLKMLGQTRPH

[4] = system: Fibrinogen (Alexa647-labelled); assay: Alexa647-fibrinogen binding to printed small molecules – biochemical, small-molecule microarray, 635/667 nm fluorescence, artefact control for SMM control-protein annotation, profiling panel (AID 1131); conditions: fibrinogen-A647 binding fluorescence, higher = more signal;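 note: z-score merges 667 nm fluorescence with per-spot signal-to-noise over triplicate slides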
[5] = target: Follistatin (Homo sapiens) (UniProt P19883); assay: FST protein binding to printed compounds – biochemical, small-molecule microarray, 635/667 nm fluorescence, primary screen (AID 1132); conditions: 635 nm fluorescence, higher = more signal
Follistatin (Homo sapiens), sequence (P19883 whole entry, looked up): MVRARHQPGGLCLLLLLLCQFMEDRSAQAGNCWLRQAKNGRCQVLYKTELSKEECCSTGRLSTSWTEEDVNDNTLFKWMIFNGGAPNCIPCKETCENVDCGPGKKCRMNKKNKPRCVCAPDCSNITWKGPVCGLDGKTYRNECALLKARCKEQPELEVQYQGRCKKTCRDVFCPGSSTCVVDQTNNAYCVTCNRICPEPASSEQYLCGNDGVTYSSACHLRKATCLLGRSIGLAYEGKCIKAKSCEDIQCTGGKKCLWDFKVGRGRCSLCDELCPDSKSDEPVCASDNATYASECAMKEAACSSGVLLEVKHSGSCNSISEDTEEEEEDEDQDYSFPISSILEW

[6] = target: Fibroblast growth factor 2 (Homo sapiens) (UniProt P09038); assay: basic fibroblast growth factor binding to printed compounds – biochemical, small-molecule microarray, 635/667 nm fluorescence, primary screen (AID 1133); conditions: FGF2, fluorescence 635/667, higher = more signal
Fibroblast growth factor 2 (Homo sapiens), sequence (P09038 whole entry, looked up): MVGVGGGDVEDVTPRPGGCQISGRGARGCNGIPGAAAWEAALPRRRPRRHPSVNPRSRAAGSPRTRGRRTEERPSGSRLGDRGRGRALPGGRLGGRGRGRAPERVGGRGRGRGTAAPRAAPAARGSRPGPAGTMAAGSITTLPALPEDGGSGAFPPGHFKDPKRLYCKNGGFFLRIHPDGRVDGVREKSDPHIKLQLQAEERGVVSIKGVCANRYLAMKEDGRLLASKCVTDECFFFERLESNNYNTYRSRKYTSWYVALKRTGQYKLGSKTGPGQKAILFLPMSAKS

[7] = JC-1 mitochondrial potential readout, lung cancer cells – cell-based, A549, JC-1 fluorescence, basal, 24 h, 100 nL, profiling panel (AID 1138); conditions: higher = more signal;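 note: A549 lung adenocarcinoma cells under basal conditions with no added stimulus; test concentration not given here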
Lefty1 = Lefty1 protein binding to printed compounds – biochemical, small-molecule microarray, 635/667 nm fluorescence, primary screen (AID 1139); conditions: fluorescence 635/667, higher = more signal
[8] = system: wheat germ agglutinin (Triticum aestivum), Alexa647-labelled; assay: Alexa647-WGA lectin binding to printed small molecules – biochemical, small-molecule microarray, 635/667 nm fluorescence, artefact control for SMM control-protein annotation, profiling panel (AID 1140); conditions: WGA-A647 binding, 635 nm fluorescence, higher = more signal;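 note: score merges 667 nm feature emission with signal to noise over triplicate slides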
[9] = target: Luciferin 4-monooxygenase (Photinus pyralis) (UniProt P08659); assay: inhibition of purified Photinus pyralis luciferase – biochemical, luminescence, purified enzyme, 2006 set, primary screen (AID 1141); conditions: purified firefly luciferase, SteadyGlo luminescence, 30 min; higher = more signal, called active from +8 up or from −8 down;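 note: cell-free assay with purified firefly luciferase at 100 ng per well in PBS; test concentration not given here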
Luciferin 4-monooxygenase (Photinus pyralis), sequence (P08659 whole entry, looked up): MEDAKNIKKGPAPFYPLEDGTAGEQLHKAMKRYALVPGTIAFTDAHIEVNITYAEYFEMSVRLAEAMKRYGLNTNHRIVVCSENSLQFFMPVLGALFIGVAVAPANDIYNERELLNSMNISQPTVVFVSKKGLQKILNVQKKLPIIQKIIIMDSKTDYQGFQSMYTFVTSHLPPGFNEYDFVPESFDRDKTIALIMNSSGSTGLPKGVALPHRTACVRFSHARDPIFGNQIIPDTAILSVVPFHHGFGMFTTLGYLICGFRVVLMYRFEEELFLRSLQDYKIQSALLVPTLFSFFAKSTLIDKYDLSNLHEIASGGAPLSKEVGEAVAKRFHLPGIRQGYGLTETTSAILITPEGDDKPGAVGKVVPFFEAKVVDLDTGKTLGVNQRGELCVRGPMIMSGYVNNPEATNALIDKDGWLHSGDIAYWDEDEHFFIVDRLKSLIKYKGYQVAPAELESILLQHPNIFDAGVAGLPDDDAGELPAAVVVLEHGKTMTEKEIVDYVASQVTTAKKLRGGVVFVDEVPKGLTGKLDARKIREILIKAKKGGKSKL

| Compound | composite z-score [1] | composite z-score [2] | composite z-score [3] | composite z-score [4] | composite z-score [5] | composite z-score [6] | z-score [7] | composite z-score (Lefty1) | composite z-score [8] | z-score [9] |
| --- | --- | --- | --- | --- | --- | --- | --- | --- | --- | --- |
| CCOC(=O)[C@H](Cc1ccccc1)NC(=O)CCC1CC(OC(=O)NCc2ccc3c(c2)OCO3)CC2(CCCC(COC(=O)NCCc3ccccc3OC)O2)O1 (stereo not given in full) | 0.969 | 1.2 | 0.492 | 1 | 1.07 | 1.32 | -0.654 | 1.36 | 0.63 | 0.274 (inactive) |
| CCOC(=O)NN=C1C[C@@H](O)[C@@H](O)[C@@H]2[C@@H]3C(=O)N([C@@H](C)c4ccccc4)C(=O)[C@@H]3CC[C@@H]12 | -0.43 | 0.0085 | 0.692 | 0.897 | 1.28 | 0.642 | -0.337 | 1.3 | 0.193 | 0.685 (inactive) |
| COC(=O)[C@H](C)NC(=O)CCC1CC(OC(=O)NCCc2ccc(F)cc2)CC2(CCCC(COC(=O)NCc3cccc(C(F)(F)F)c3)O2)O1 (stereo not given in full) | 0.158 | 0.637 | 0.145 | 0.563 | 1.19 | 0.617 | -0.0843 | 1.43 | 0.0337 | 0.0641 (inactive) |
| COC(=O)CC=C[C@H](C)[C@@H](OCc1cccc(Br)c1)[C@@H](C)[C@H](OC)C1CCCCC1 | 0.0864 | -1.06 | -0.484 | -1.74 | 0.22 | -0.0877 | 1.74 | 0.525 | 0.325 | -3.27 (inactive) |
| CON=C[C@@H](C)[C@H](OCc1ccccc1)C(C)C | -0.032 | -1.2 | 0.119 | -0.734 | 0.359 | 0.211 | -1.1 | 0.347 | -0.195 | 0.592 (inactive) |
| CCOC(=O)[C@H](CC(C)C)NC(=O)CCC1CC(OC(=O)NCc2ccc3c(c2)OCO3)CC2(CCCC(COC(=O)NCC(c3ccccc3)c3ccccc3)O2)O1 (stereo not given in full) | 0.423 | 0.572 | -0.2 | 0.683 | 0.669 | 0.191 | -0.025 | 1.32 | 0.61 | 0.864 (inactive) |
| CO[C@H]1COC(=O)CC=C[C@H](C)[C@@H](OC)COC(=O)[C@@H](C)COC(=O)CC=C[C@@H]1C | -0.756 | -0.699 | -0.111 | -1.26 | 1.5 | 1.77 | 0.657 | 1.55 | -1.05 | -0.454 (inactive) |
| O=C(NN=C1C[C@@H](O)[C@@H](O)[C@@H]2[C@@H]3C(=O)N(C[C@@H]4CCCO4)C(=O)[C@@H]3CC[C@H]12)OCc1ccccc1 | -0.0516 | 0.0327 | -0.147 | 0.271 | -0.606 | -0.183 | -0.0539 | -0.793 | 0.717 | 0.304 (inactive) |
| CCOC(=O)[C@H](Cc1ccccc1)NC(=O)CCC1CC(OC(=O)NCc2ccc3c(c2)OCO3)CC2(CCCC(COC(=O)NCCC(C)C)O2)O1 (stereo not given in full) | 0.408 | 0.57 | 0.234 | 0.894 | 0.443 | 1.06 | -0.549 | 0.722 | 0.531 | 0.906 (inactive) |
| COc1ccc(COC(=O)NN=C2C[C@@H](O)[C@@H](O)[C@@H]3[C@@H]4C(=O)N(c5ccc(F)cc5F)C(=O)[C@@H]4CC[C@H]23)cc1 | 0.524 | -0.199 | 0.168 | 0.89 | -0.469 | 0.0314 | -0.654 | -0.773 | 0.4 | 0.732 (inactive) |
| O=C1CCCC=C1C(O)CCCCBr (stereo not given) | 3.06 | 0.466 | -0.0308 | 0.798 | 1.01 | 0.306 | 1.04 | 0.564 | 1.28 | -1.97 (inactive) |
| C=CC1=C[C@H](O)[C@@H]2O[C@@H]2C12OCCCO2 | 0.837 | 0.661 | 0.172 | 0.429 | -0.285 | 0.151 | -0.722 | 0.0863 | -0.159 | 0.571 (inactive) |
| CC(C)(C)N1C(=O)[C@H]2[C@H]3[C@H](O)[C@H](O)CC(=NOCc4ccccc4)[C@H]3CC[C@H]2C1=O | 0.102 | 0.0128 | -0.103 | 0.451 | -0.829 | -0.34 | -0.316 | -0.484 | 0.877 | 0.109 (inactive) |
| CC(CCN1CCCCc2nc(C)c(C)cc21)=NO[C@@H](C)c1cn([C@H](CO)Cc2ccccc2)nn1 | 1.67 | 0.285 | 0.321 | 0.624 | 0.915 | 0.545 | 0.868 | 0.828 | -0.101 | 0.175 (inactive) |
| CON=C[C@@H](NS(=O)(=O)c1ccc(C)cc1)[C@H](C)C=CCC(=O)OC | 0.4 | -1.15 | 0.438 | -0.717 | 0.718 | 0.747 | 0.764 | 0.585 | -0.35 | -0.42 (inactive) |
| C#CCCCON=C1C[C@@H](O)[C@@H](O)[C@@H]2[C@@H]3C(=O)N(Cc4ccccc4)C(=O)[C@@H]3CC[C@@H]12 | 0.309 | -0.032 | 0.0147 | -0.691 | -0.0389 | 0.0054 | 0.477 | 0.19 | 0.249 | 0.807 (inactive) |
| COCCNC(=O)OCC1CCCC2(CC(OC(=O)NCc3ccc4c(c3)OCO4)CC(CCC(=O)N[C@@H](C)C(=O)OC)O2)O1 (stereo not given in full) | 0.721 | 0.885 | 0.136 | 0.592 | 0.752 | 1.13 | -0.397 | 1.3 | 0.139 | 0.89 (inactive) |
